From publication PMC4336329 (PLoS ONE, 2015)
In all, about 310,000 compounds went through this assay and about 14,000 (4.5%) showed an effect of 50% or more. Effects have a minus sign here. The entries come from a sample that favours strong results as a whole.

Molecular target: human ether-à-go-go-related gene (hERG) potassium channel (human, UniProt Q12809)
Test: primary screen, population patch clamp on CHO cells stably expressing hERG; higher = less effect of the substance
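Further: peak tail current of the secondary pulse compared with the same well before compound.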

Sequence of human ether-à-go-go-related gene (hERG) potassium channel (Q12809 whole entry, looked up): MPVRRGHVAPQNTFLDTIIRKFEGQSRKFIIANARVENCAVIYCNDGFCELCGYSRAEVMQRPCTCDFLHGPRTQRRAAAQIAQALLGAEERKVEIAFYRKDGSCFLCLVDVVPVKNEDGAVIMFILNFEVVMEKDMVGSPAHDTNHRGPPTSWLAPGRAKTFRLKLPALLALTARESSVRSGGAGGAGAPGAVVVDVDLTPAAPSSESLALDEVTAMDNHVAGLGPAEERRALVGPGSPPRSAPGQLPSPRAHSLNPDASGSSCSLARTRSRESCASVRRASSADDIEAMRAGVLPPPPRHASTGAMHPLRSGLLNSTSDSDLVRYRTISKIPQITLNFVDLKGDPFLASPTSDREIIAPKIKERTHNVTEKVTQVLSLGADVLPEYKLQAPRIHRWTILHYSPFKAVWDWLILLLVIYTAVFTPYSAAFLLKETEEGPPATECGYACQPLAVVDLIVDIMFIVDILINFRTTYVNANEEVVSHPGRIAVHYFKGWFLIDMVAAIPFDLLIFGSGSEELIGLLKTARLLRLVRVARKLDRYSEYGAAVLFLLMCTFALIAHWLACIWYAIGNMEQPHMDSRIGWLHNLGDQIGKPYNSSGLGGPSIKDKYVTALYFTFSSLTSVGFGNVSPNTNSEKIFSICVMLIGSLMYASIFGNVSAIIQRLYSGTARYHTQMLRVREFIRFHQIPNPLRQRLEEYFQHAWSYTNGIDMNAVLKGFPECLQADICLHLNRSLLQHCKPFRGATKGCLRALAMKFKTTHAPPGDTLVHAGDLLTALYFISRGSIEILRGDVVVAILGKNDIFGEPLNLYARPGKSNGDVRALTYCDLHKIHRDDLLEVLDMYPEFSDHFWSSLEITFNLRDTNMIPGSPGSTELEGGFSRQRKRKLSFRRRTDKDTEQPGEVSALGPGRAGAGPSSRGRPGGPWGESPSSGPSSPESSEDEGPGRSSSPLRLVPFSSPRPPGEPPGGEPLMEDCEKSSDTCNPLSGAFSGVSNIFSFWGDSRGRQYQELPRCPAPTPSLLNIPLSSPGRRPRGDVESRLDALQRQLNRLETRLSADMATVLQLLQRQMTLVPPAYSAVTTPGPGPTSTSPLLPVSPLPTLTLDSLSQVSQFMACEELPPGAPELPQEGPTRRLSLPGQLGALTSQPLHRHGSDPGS

| SMILES | hERG current change (%, negative = inhibition) at 10uM [%] |
| --- | --- |
| Cc1cc(=O)c2cc(C(=O)c3ccccc3)ccc2[nH]1 | -4.4 |
| Nn1c(N2CCCCC2)nc2ccccc21 | 6.16 |
| COc1ccc(Br)cc1C(=O)Nc1ccccc1-c1ccccc1 | -2.5 |
| COc1cc(OC)cc(C(=O)NCC2CCCN(Cc3cccc(C(C)=O)c3)C2)c1 (centres unmarked) | -25.3 |
| COc1ccc(CNC(=O)c2cnc3cc(C)ccn3c2=O)cc1 | -8.79 |
| CCOC(=O)c1c(NC(=O)C2COc3ccccc3O2)sc2c1CC(C)(C)NC2(C)C (centres unmarked) | -12.1 |
| COc1ccc(-n2c(C)cc(C(=O)COC(=O)c3cc(NC(=O)c4cccs4)c(OC)c(OC)c3)c2C)cc1 | 6.03 |
| CCOc1cccc(CN2CCN(CCCc3ccccc3)C(CCO)C2)c1O (centres unmarked) | -76.3 |
| NC(=O)c1ccsc1NC(=O)COC(=O)c1ccc(Cl)c(N)c1 | -3.1 |
| Nc1ccc(C(=O)N/N=C2\CCCc3c2[nH]c2ccccc32)cc1 | 16.2 |
| Cc1cccc(CN2CCC(C(=O)Nc3cccc(-c4cscn4)c3)CC2)n1 | -48.2 |
| CCCc1cc(C(=O)NNC(=S)NCC)c2ccccc2n1 | 18.1 |
| COCCNC(=O)C1CC2Cn3c(nc4ccccc43)C2N1C (centres unmarked) | 11.2 |
| Cc1cccc(N2CCN(C(=O)c3ccc(CNc4c(N5CCC(C)CC5)c(=O)c4=O)cc3)CC2C)c1 (centres unmarked) | -10.4 |
| COc1ccc2c(c1)[nH]c1c(=O)n(/N=C/c3ccc(OC)c(CN4CCCC4)c3)cnc12 | -71.1 |
| CNC(=O)NC(=O)CN1C(=O)NC2(CCOc3ccccc32)C1=O (centres unmarked) | 18.9 |
| Cc1cccc2cc(CN(Cc3cccnc3)C(=O)c3ccccc3F)c(Cl)nc12 | -49.6 |
| CCOC(=O)C1CCN(S(=O)(=O)c2cccc(-c3cn4cc(Cl)ccc4n3)c2)CC1 | -58 |
| O=C(c1ccco1)c1coc2c1cc(O)c1ccccc12 | 13.4 |
| CC(=O)NC1CC2CCCC(C1)N2C(=O)Nc1ccc(Cl)c(C(F)(F)F)c1 (centres unmarked) | -3.34 |
| CC(C)(C)c1ccc(OCC(O)CN2CCOCC2)cc1 (centres unmarked) | -3.19 |
| CC(C)n1c(=N)c(C(=O)NCCc2ccccc2)cc2c(=O)n3ccccc3nc21 | -75.1 |
| COc1cc(C(CCN2CCCC(C)C2)c2c(OC)cc(OC)c3c(-c4ccccc4)cc(=O)oc23)cc(OC)c1OC (centres unmarked) | -38.7 |

| SMILES | hERG current change (%, negative = inhibition) at 10uM [%] |
| --- | --- |
| CCc1ccc(NC(=O)CCS(=O)(=O)c2ccc(Cl)cc2)cc1 | 6.96 |
| COc1cc(C(CC(=O)N2CCN(c3ccccc3)CC2)c2c(OC)cc(OC)c3ccc(=O)oc23)cc(OC)c1OC (centres unmarked) | -29 |
| Nc1cc(=O)[nH]c(SCC(=O)NCC2CCCO2)n1 (centres unmarked) | 1.45 |
| CN1C(=O)c2cccc(NCCCCCCN3C(=O)c4ccccc4C3=O)c2C1=O | 5.41 |
| Cc1ccc(-n2c(=O)[nH]cc(C(=O)Nc3ccc4c(c3)OCCO4)c2=O)cc1 | 18.3 |
| COc1ccc(NC(=S)N(CCCN2CCCC(C)C2)Cc2cccs2)cc1 (centres unmarked) | -68.9 |
| CCOC(=O)c1cc2c(=O)n3ccccc3nc2n(CC(C)C)c1=NC(=O)c1c(-c2c(F)cccc2Cl)noc1C | 5.66 |
| O=C(NNC(=O)C1CCN(c2ncccn2)CC1)c1ccc(Cl)cc1 | 0.113 |
| CN(C)c1ccc(C(CNS(=O)(=O)c2ccc([N+](=O)[O-])cc2)N2CCOCC2)cc1 (centres unmarked) | -25.9 |
| CCCCOC(=O)c1ccc(NC(=O)C(=O)NCCN(CC)CC)cc1 | -73.2 |
| Cc1ccccc1OCC(O)CN1CCN(c2ccc(Cl)cc2)CC1 (centres unmarked) | -66.3 |
| C[C@H](NC(=O)c1cc2c(cn1)[nH]c1ccccc12)C(=O)O | 18.4 |
| COc1ccc(NC(=O)C2CCCN2S(=O)(=O)c2ccc3c(c2)CCC(=O)N3)c(OC)c1 (centres unmarked) | -16.8 |
| CCc1ccc(OC(=O)c2cccnc2)cc1 | 21.6 |
| C=CCN(CC=C)c1nc2ccccc2nc1C(C#N)C(=O)OCCOC (centres unmarked) | -29.8 |
| Cc1ccc(C2(C)NC(=O)N(CC(=O)N3CCN(S(=O)(=O)c4cccc(F)c4)CC3)C2=O)cc1 (centres unmarked) | -65.7 |
| O=C(Cn1c(=O)cnc2ccccc21)NNC(=O)c1ccccc1Cl | 4.84 |
| CN1CCN(C(=O)/C(=C/c2ccc(F)cc2)NC(=O)c2ccccc2)CC1 | -77.8 |
| CCOc1ccc(CC(=O)Nc2cccc(-c3ccc4nnc(C)n4n3)c2)cc1 | -51.1 |
| COc1ccc(C(CCN(Cc2ccc(OC)c(OC)c2)C(C)=O)c2ccccc2)cc1 (centres unmarked) | -33.9 |
| COc1cc([N+](=O)[O-])ccc1NC(=O)CN(C)C | -15.9 |
| Cn1c(C(=O)NCCN2CCN(c3ccccc3F)CC2)cc2c(=O)n(C)c3ccccc3c21 | -4.62 |
| CCOC(=O)C1CCN(Cc2ccc(OCc3ccccc3)c(OC)c2)CC1.O=C(O)C(=O)O | -19.3 |

| SMILES | hERG current change (%, negative = inhibition) at 10uM [%] |
| --- | --- |
| Cc1cccn2c(CN3CCCC(c4ccccc4)C3)c(C(=O)N3CCOCC3)nc12 (centres unmarked) | -68.7 |
| COc1cc(CNC(C)(C)CO)cc(Br)c1OCc1ccc(Cl)cc1.Cl | -45.7 |
| C=CCNC(=S)NNC(=O)CCC(O)CCCCC (centres unmarked) | 16.4 |
| Cc1nn(-c2nnc(NC3CCCCC3)nn2)c(C)c1Br | 10.8 |
| O=C(O)CC(NC(=O)COc1ccccc1)c1cccc([N+](=O)[O-])c1 (centres unmarked) | 18.8 |
| CC12CCC(=O)N1C(C(=O)NNC(=O)c1ccc(Br)cc1)CS2 (centres unmarked) | -8.4 |
| Cc1ccc(NC(=O)NCCN2CCCCC2)cc1C | -15.8 |
| CC(=O)N1CCN(S(=O)(=O)c2cccc(C(=O)NCCc3ccc(Cl)cc3)c2)CC1 | -12.1 |
| CCN(CC)C(=O)COc1ccc(Br)cc1Cl | -11.8 |
| CN(C)CCCN(C(=O)c1ccc(S(=O)(=O)N(C)Cc2ccccc2)cc1)c1nc2c(F)cccc2s1.Cl | -38.2 |
| OC(COCc1cccs1)CN1CCN(c2cccc(C(F)(F)F)c2)CC1 (centres unmarked) | -69.6 |
| O=C(CN1CCC(N2CCCCC2)CC1)N1CCCc2ccccc21.O=C(O)C(=O)O | 20.7 |
| Cc1ccc(N2CC(C(=O)Nc3ccc(S(=O)(=O)Nc4nccc(C)n4)cc3)CC2=O)cc1 (centres unmarked) | 3.17 |
| Cc1ccc(C)c(N(C(=O)CCC(=O)Nc2cc(C)on2)C(C(=O)NC2CCCC2)c2ccco2)c1 (centres unmarked) | 10.2 |
| Cc1ccc2[nH]c(=O)c(CN(CC3CCCO3)C(=S)NCc3ccco3)cc2c1 (centres unmarked) | -8.49 |
| Cn1c2ccccc2c2nnc(N/N=C/c3ccc(O)cc3)nc21 | -0.978 |
| CCCCCn1c(N)c(C(=O)NCCN2CCOCC2)c2nc3ccccc3nc21 | -17.1 |
| CC(CCc1ccccc1)N1CCN(Cc2ccccc2)CC1 (centres unmarked) | -75.2 |
| CN(C)S(=O)(=O)N(CC(=O)NCc1ccccc1)c1ccccc1 | 1.87 |
| NC(=O)c1nsc(C(=O)N(CCCN2CCOCC2)C(C(=O)NC2CCCCC2)c2ccc(Cl)cc2)c1N (centres unmarked) | -42.8 |
| Cc1nc2ccccc2c(=O)n1-c1ccc(F)cc1F | 3.52 |
| Cl.Clc1ccc(CN2C3=NCCN3c3ccccc32)cc1Cl | -75.9 |
| O=C(Cn1[nH]c(=O)c2ccccc2c1=O)Nc1cccc(S(=O)(=O)N2CCCCCC2)c1 | -13.2 |

| SMILES | hERG current change (%, negative = inhibition) at 10uM [%] |
| --- | --- |
| O=C(NCCN1CCCCC1)Nc1ccc(F)c(Cl)c1 | -33.9 |
| CC(C)/C=C/CN1CCN(CCCc2ccccc2)C(CCO)C1 (centres unmarked) | -73.4 |
| CCC(C)c1ccc(NC(=O)CSc2nncn2N)cc1 (centres unmarked) | -27.5 |
| CCOC(=O)CC1CCCCN1Cc1nc(-c2ccc(F)c(OC)c2)oc1C (centres unmarked) | -65.5 |
| CCN(CC(=O)NCc1cccs1)C(=O)c1cc(S(=O)(=O)N2CCCCC2)ccc1Cl | -40.2 |
| CCCN(CCC)c1ncnc2nc[nH]c12 | -7.36 |
| CC(=O)N1CCN(c2ccc(NC(=O)c3cccc(Cl)c3)cc2)CC1 | -7.02 |
| CC(C(=O)NCc1cccs1)n1cccc1 (centres unmarked) | 7.58 |
| COc1ccc(OC)c(-c2nn(-c3ccccc3)cc2C(=O)NCC(c2ccco2)N2CCCC2)c1 (centres unmarked) | -63.7 |
| O=C(CN1CCN(c2ccc(O)cc2)CC1)NC(c1ccccc1)c1ccccc1 | -50.8 |
| O=C(c1cnc2nc3ccccc3n2c1)c1cc(F)ccc1O | 2.44 |
| COC(=O)c1ccccc1OCCN1CCCCCC1.O=C(O)C(=O)O | -46.2 |
| O=C(CON=C1c2ccccc2-c2ccccc21)NC12CC3CC(CC(C3)C1)C2 | -7.23 |
| COc1ccc(NC(C)=O)cc1C#N | 19.3 |
| O=C(NCc1ccco1)C1CCCN(S(=O)(=O)c2ccc(-n3cnnn3)cc2)C1 (centres unmarked) | -61.8 |
| CCOC(=O)C1CCCN(Cc2ccc3c(c2)OCO3)C1 (centres unmarked) | -9.12 |
| Cc1cc(C)c(NC(=O)CSc2nnc(-c3ccncc3)n2Cc2ccco2)c(C)c1 | -31.6 |
| COc1ccc(OC)c(N(CC(=O)N2CCC(C)CC2)S(=O)(=O)c2ccccc2)c1 | -22.2 |
| CCOc1cc(CNCCc2ccc(S(N)(=O)=O)cc2)ccc1OCc1ccc(Cl)cc1.Cl | -18.5 |
| CN1CCN(c2ccccc2NC(=O)c2ccc(-c3cccc([N+](=O)[O-])c3)o2)CC1 | -51.8 |
| S=C(NCc1cccnc1)Nc1cccc2ccccc12 | -9.3 |
| CCOC(=O)NNC(=S)Nc1c(C)n(C)n(-c2ccccc2)c1=O | 4.89 |
| COc1cc(NC(=O)c2ccccc2C)c(OC)cc1NC(=O)CN1CCOCC1 | -7.78 |
